The text below walks through data of PubChem BioAssay.

Experiment [1] deals with Tumor necrosis factor receptor superfamily member 10B (Homo sapiens) (UniProt O14763). Description: caspase-8 TRAIL sensitization, hit retest, confirmation, cell-based, NB7+caspase-8, with/without TRAIL, luminescence panel (AID 651596). The note with it: NB7 neuroblastoma + caspase-8, TRAIL sensitization, luminescence viability, with TRAIL, mean of runs, at 10 µM, stronger effect = higher value.

Experiment in experiment [2]: as above
The conditions noted are these: NB7 neuroblastoma + caspase-8, without TRAIL, luminescence viability, without TRAIL, mean of runs, at 10 µM.

The target of experiment [3] is Tumor necrosis factor receptor superfamily member 10B (Homo sapiens) (UniProt O14763). Description: TRAIL sensitizers in caspase-8 expressing neuroblastoma cells, dose response, NB7 cells plus caspase-8, luminescence, panel (AID 652002). The note with it: NB7 neuroblastoma +caspase-8, TRAIL sensitization, luminescence viability, NB7+Caspase-8, with TRAIL, run 1; at 12.5 µM (top of the series).

Experiment [4] shares this target. The description is as above. The conditions noted are these: NB7 neuroblastoma +caspase-8, TRAIL sensitization, luminescence viability, NB7+Caspase-8, with TRAIL, run 2; at 12.5 µM (top of the series).
Experiment in experiment [5]: as above
The note with it: NB7 neuroblastoma +caspase-8, no TRAIL, compound-alone cytotoxicity counter-screen, luminescence viability, NB7+Caspase-8, run 1; at 12.5 µM (top of the series) unless noted. A general note: The purpose of a counterscreen is to sort out artefacts and off-target activity.

Experiment in experiment [6]: as above
The note with it: NB7 neuroblastoma +caspase-8, no TRAIL, compound-alone cytotoxicity counter-screen, luminescence viability, NB7+Caspase-8, run 2; at 12.5 µM (top of the series) unless noted.

The structures appear in SMILES notation.

Tumor necrosis factor receptor superfamily member 10B (Homo sapiens), sequence (O14763 whole entry, looked up): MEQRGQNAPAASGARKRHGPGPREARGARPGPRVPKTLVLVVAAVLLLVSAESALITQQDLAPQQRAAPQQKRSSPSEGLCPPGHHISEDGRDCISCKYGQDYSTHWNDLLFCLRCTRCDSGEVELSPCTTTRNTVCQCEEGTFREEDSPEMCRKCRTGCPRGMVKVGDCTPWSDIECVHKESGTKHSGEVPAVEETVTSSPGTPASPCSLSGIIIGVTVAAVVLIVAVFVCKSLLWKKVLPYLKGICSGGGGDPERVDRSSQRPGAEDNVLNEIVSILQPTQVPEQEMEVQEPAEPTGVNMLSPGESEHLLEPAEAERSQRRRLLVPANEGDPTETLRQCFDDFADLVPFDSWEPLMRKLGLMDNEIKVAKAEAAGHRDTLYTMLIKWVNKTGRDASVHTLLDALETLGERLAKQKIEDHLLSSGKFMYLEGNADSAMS

Regarding `COc1ccc(-c2nnc(SCC(=O)c3[nH]c(C)c(C(C)=O)c3C)o2)cc1`, the activity in experiment [1] turned out to be 54.1%; in experiment [2], 53.9%. For the same compound, the activity, % sensitization in experiment [3] is -37%; in experiment [4], -7.9%; in experiment [5], -20.2%; in experiment [6], -16.4%.

For the compound `CCc1nnc(NC(=O)c2nc(S(=O)(=O)Cc3ccccc3)ncc2Cl)s1`, the activity came to 95.4% in experiment [1] and 74.3% in experiment [2].

Consider `O=C(N/N=C/c1ccccc1[N+](=O)[O-])c1ccc2c(c1)OCCO2`, for which the activity in experiment [1] is 95.4%; in experiment [2], 94.5%.

Turning to `Cc1ccc(-n2nnc(-c3cccnc3Cl)n2)cc1`, the activity in experiment [1] is 56.4%; in experiment [2], 47.5%. Moreover, the activity, % sensitization in experiment [3] was 33.6%; in experiment [4], -11.1%; in experiment [5] it was 12%; in experiment [6] it was -10.2%.

Turning to `Cc1cc(N/N=C/c2ccccc2)nc(NCc2ccccc2)n1`, the results for the activity in experiment [1] and in experiment [2] were 53.9% and 41.1%, respectively. Also, the activity, % sensitization was determined as 30.4% in experiment [3], 39.6% in experiment [4], 5.63% in experiment [5] and 26.4% in experiment [6].

With `Cc1ccc(NC(=O)c2ccccc2O)cc1`, the activity in experiment [1] stood at 61%; in experiment [2], 48.8%. Besides, the activity, % sensitization came out at 28% in experiment [3], 37.1% in experiment [4], 29% in experiment [5] and 31.3% in experiment [6].

In the case of `O=C(Nc1ccc2c(c1)OCCO2)NC1CCCCC1`, the activity came to 49.5% in experiment [1] and 35.8% in experiment [2]. Moreover, the activity, % sensitization in experiment [3] was found to be 31.2%; in experiment [4] it was 41.7%; in experiment [5], 32.9%; in experiment [6], 21%.

For the compound `O=C(NC1=NCCS1)c1cc2ccccc2o1`, the activity was found to be 56.6% in experiment [1] and 48.6% in experiment [2]. Moreover, the activity, % sensitization in experiment [3] was found to be 45.6%; in experiment [4] it was 47%; in experiment [5], 8.75%; in experiment [6], 39.6%.

Take `CC(=O)c1ccc(NC(=O)Nc2cccnc2)cc1`: the activity is 52.1% in experiment [1] and 45% in experiment [2]. Further, the activity, % sensitization in experiment [3] amounted to 32.2%; in experiment [4] it was 44.9%; in experiment [5] it was 35.1%; in experiment [6] it was 43.9%.

For `CN(C)CCCN(C(=O)c1ccc(C(=O)c2ccccc2)cc1)c1nc2ccc(F)cc2s1`, the activity was 64.6% in experiment [1] and 34.9% in experiment [2]. The activity, % sensitization in experiment [3] turned out to be 12.1%; in experiment [4] it was 3.85%; in experiment [5] it was 0.995%; in experiment [6], 25.8%.

In the case of `CCN(CC)S(=O)(=O)c1ccc(C(=O)OCC(=O)Nc2ccc(-c3nc4ccc(C)cc4s3)cc2)cc1`, the figures for the activity in experiment [1] and in experiment [2] were 68.5% and 55%, respectively. In addition, the activity, % sensitization was 20.1% in experiment [3], -0.711% in experiment [4], 13.4% in experiment [5] and -8.61% in experiment [6].

In the case of `COCCCn1c(C(=O)Nc2ccc3c(c2)OCO3)cc2c(=O)n3cccc(C)c3nc21`, the results for the activity in experiment [1] and in experiment [2] were 70.2% and 28.2%, respectively. Further, the activity, % sensitization in experiment [3] is -7.02%; in experiment [4], -8.71%; in experiment [5], -1.61%; in experiment [6], -25.9%.

Take `O=c1[nH]c(=S)[nH]c2c1C(c1ccc(Cl)c(Cl)c1)OC(CCc1ccccc1)C2` (stereo not given): the values for the activity in experiment [1] and in experiment [2] were 57.9% and 37.3%, respectively. Besides, the activity, % sensitization is -9.52% in experiment [3], -15.8% in experiment [4], -5.58% in experiment [5] and 14% in experiment [6].
